According to PubChem BioAssay (Tox21):
“And” between values parts separate entries of the source, which are not always exact repeats. Identical values can stand only once. Records with an inconclusive call do not appear. Entries that show only a call come without a potency. Some structures have more than one record in an assay (separate samples or runs), and their calls can disagree. The source made the active and inactive calls. Unless noted, calls follow the shape of the dose curve; as a rule, active = well fitted curve in the direction sought with a large enough effect in the repeat runs; inconclusive = weak or mixed curves; inactive = no such curve, though single readings can be large; an effect the other way counts as inactive or inconclusive. Starred links: 1 amine or outer side, 2 acyl side, 3 side chain; linkers in the order of their positions; H or OH if unused. Positions of bridges follow the written chain, without caps; N, C: chain ends. Non-standard residues stand in square brackets, D forms with d. Residues, ends and D or L forms follow the SMILES beside them. Chains are numbered I, II in the order given. Actinocin(9to1) = Cc1c2oc3c(C)ccc(C(=O)[*:1])c3nc-2c(C(=O)[*:2])c(N)c1=O; NMeV = CN[C@H](C(=O)O)C(C)C; Sar = CNCC(=O)O

Tests used:
[1] = qHTS assay to identify small molecule agonists of the peroxisome proliferator-activated receptor delta (PPARd) signaling pathway - cell viability counter screen (AID 743211); also: nearly all actives have a fitted effect of over 55% in size; also: potency is read from the fitted curve at half-maximal effect
Outline: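 Read-out: CellTiter-Glo luminescence, 30 min RT, measured in the same wells as the beta-lactamase reporter. Cells: GeneBLAzer PPAR delta UAS-bla HEK293H, 3000 cells/well, compound exposure 17 h at 37C.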

[2] = molecular target: Peroxisome proliferator-activated receptor delta (Homo sapiens) (UniProt Q03181); test: qHTS assay to identify small molecule agonists of the peroxisome proliferator-activated receptor delta (PPARd) signaling pathway (AID 743212; calls by dose curve)
Outline: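 Quantitative high-throughput agonist screen in a HEK293H beta-lactamase reporter line under UAS control. Compounds in DMSO, at 37 C. Fluorescence read after 2 h with FRET substrate at room temperature.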

[3] = qHTS assay to identify small molecule antagonists of the peroxisome proliferator-activated receptor delta (PPARd) signaling pathway - cell viability counter screen (AID 743213); also: nearly all actives have a fitted effect of over 50% in size; also: potency is read from the fitted curve at half-maximal effect
Outline: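 PPARd-bla HEK293H cells were treated with compounds plus agonist L165041 (300 nM final) for 17 h at 37 C. Viability was then read in the same wells by CellTiter-Glo luminescence after 30 min at room temperature.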

[4] = molecular target: Peroxisome proliferator-activated receptor delta (Homo sapiens) (UniProt Q03181); test: qHTS assay to identify small molecule antagonists of the peroxisome proliferator-activated receptor delta (PPARd) signaling pathway (AID 743215; active = well fitted inhibition curve with a large enough effect in the signal ratio in the repeat runs, not every such curve was filed as active; the % refers to the signal ratio;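 also: cells stimulated with agonist L165041 at 300 nM final during compound exposure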; also: potency is read from the fitted curve at half-maximal effect)
Outline: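 PPARd-bla HEK293H cells (UAS-bla reporter) preincubated 5 h, then given compound plus 300 nM final L165041 agonist for 17 h at 37 C. Beta-lactamase activity read by LiveBLAzer B/G FRET substrate fluorescence after 2 h at room temperature.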

[5] = qHTS assay to identify small molecule agonists of the farnesoid-X-receptor (FXR) signaling pathway - cell viability counter screen (AID 743218); also: nearly all actives have a fitted effect of over 45% in size; also: potency is read from the fitted curve at half-maximal effect
Outline: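 FXR-UAS-bla HEK 293T cells exposed to compounds for 16 h at 37C. Cytotoxicity read in the same wells by CellTiter-Glo luminescence after 30 min at room temperature, following the beta-lactamase FRET read.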

[6] = qHTS assay to identify small molecule antagonists of the farnesoid-X-receptor (FXR) signaling pathway - cell viability counter screen (AID 743221; active = well fitted cell-killing curve with a large enough effect in the repeat runs, not every such curve was filed as active; also: nearly all actives have a fitted effect of over 50% in size; also: potency is read from the fitted curve at half-maximal effect)
Outline: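 HEK 293T FXR-bla cells, 5 h pre-incubation; compound + CDCA 50 uM final, 16 h, 37 C; beta-lactamase FRET read first, then CellTiter-Glo luminescence, 30 min RT.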

[7] = molecular target: Vitamin D3 receptor (Homo sapiens) (UniProt P11473); test: qHTS assay to identify small molecule agonists of the vitamin D receptor (VDR) signaling pathway (AID 743222; calls by dose curve; also: potency is read from the fitted curve at half-maximal effect)
Outline: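 VDR-bla cells plated 4 h at 37 C, then exposed to compounds for 16 h at 37 C. Beta-lactamase reporter activity measured by fluorescence after 2 h room-temperature loading with LiveBLAzer B/G FRET substrate.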

[8] = molecular target: Vitamin D3 receptor (Homo sapiens) (UniProt P11473); test: qHTS assay to identify small molecule antagonists of the vitamin D receptor (VDR) signaling pathway (AID 743223; active = well fitted inhibition curve with a large enough effect in the signal ratio in the repeat runs, not every such curve was filed as active; the % refers to the signal ratio; also: potency is read from the fitted curve at half-maximal effect)
Outline: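 Beta-lactamase reporter read-out: FRET substrate fluorescence after 2 h at room temperature, following 16 h exposure of VDR-bla cells to test compound plus 3 nM (final) 1alpha,25-dihydroxyvitamin D3 agonist at 37C.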

[9] = molecular target: Bile acid receptor (Homo sapiens) (UniProt Q96RI1); test: qHTS assay to identify small molecule agonists of the farnesoid-X-receptor (FXR) signaling pathway (AID 743220; active = well fitted activation curve with a large enough effect in the signal ratio in the repeat runs, not every such curve was filed as active; the % refers to the signal ratio)
Outline: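 Beta-lactamase reporter under UAS control in GeneBLAzer FXR HEK 293T cells (5000/well) measured with LiveBLAzer FRET substrate after 2 h at room temperature. Compound exposure lasted 16 h at 37C.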

[10] = molecular target: Bile acid receptor (Homo sapiens) (UniProt Q96RI1); test: qHTS assay to identify small molecule antagonists of the farnesoid-X-receptor (FXR) signaling pathway (AID 743217; active = well fitted inhibition curve with a large enough effect in the signal ratio in the repeat runs, not every such curve was filed as active; the % refers to the signal ratio; also: potency is read from the fitted curve at half-maximal effect)
Outline: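 FXR-UAS-bla HEK 293T cells (beta-lactamase reporter) given compound plus chenodeoxycholic acid (50 uM final), 16 h at 37C. LiveBLAzer B/G FRET substrate added for 2 h at room temperature; fluorescence read.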

Peroxisome proliferator-activated receptor delta (Homo sapiens), sequence (Q03181 whole entry, looked up): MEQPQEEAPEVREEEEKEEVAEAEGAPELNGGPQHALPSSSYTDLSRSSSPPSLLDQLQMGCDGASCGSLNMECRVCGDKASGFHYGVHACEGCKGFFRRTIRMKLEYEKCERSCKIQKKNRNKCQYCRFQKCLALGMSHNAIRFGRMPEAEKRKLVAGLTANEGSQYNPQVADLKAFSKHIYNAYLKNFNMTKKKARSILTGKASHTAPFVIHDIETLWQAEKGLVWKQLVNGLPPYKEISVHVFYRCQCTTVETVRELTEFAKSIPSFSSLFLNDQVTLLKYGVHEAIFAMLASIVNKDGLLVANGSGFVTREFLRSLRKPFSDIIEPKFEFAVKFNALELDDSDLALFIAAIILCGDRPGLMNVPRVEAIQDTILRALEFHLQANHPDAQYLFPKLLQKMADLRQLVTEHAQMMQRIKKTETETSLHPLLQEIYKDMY
Bile acid receptor (Homo sapiens), sequence (Q96RI1 whole entry, looked up): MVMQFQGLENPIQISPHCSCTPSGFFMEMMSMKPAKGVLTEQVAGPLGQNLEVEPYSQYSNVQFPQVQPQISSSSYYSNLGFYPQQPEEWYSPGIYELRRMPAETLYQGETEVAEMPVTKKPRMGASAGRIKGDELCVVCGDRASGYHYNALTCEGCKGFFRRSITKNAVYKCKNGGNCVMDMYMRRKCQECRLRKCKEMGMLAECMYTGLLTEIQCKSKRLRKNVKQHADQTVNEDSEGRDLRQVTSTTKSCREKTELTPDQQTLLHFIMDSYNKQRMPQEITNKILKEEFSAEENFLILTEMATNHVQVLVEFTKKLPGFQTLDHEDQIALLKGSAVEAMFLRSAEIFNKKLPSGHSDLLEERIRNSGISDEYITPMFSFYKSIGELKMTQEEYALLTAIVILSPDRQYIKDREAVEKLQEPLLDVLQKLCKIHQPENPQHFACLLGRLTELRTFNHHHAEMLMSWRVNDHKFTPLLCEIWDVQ
Vitamin D3 receptor (Homo sapiens), sequence (P11473 whole entry, looked up): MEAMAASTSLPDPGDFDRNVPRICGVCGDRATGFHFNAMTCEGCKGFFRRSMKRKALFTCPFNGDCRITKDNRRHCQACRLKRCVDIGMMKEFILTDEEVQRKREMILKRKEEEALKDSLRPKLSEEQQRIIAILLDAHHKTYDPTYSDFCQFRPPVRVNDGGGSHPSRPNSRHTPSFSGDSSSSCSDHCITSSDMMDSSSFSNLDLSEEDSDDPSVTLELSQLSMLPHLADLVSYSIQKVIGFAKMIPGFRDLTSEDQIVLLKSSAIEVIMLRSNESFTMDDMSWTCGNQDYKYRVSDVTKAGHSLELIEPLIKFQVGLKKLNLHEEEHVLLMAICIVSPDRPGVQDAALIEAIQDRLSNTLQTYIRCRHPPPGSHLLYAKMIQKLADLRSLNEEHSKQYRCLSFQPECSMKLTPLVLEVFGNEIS

## CC(C)(O)CCC(C)(C)O
[1]
  Potency: inactive
[2]
  Potency: inactive
[3]
  Potency: inactive
[4]
  Potency: inactive
[5]
  Potency: inactive
[6]
  Potency: inactive
[7]
  Potency: inactive
[8]
  Potency: inactive

## C=C(C)C(=O)O
[1]
  Potency: inactive
[2]
  Potency: inactive
[3]
  Potency: inactive
[4]
  Potency: inactive
[5]
  Potency: inactive
[6]
  Potency: inactive
[7]
  Potency: inactive
[8]
  Potency: inactive

## CC(C)(C)c1cc(C(C)(C)C)c(O)c(C(C)(C)C)c1
[1]
  Potency: 49 µM (active)
[2]
  Potency: inactive
[3]
  Potency: inactive
[4]
  Potency: inactive
[9]
  Potency: inactive
[6]
  Potency: inactive

## CCCNC(C)C(=O)Nc1ccccc1C (centres undefined)
[1]
  Potency: inactive
[2]
  Potency: inactive
[3]
  Potency: inactive
[4]
  Potency: inactive
[6]
  Potency: inactive
[7]
  Potency: inactive
[8]
  Potency: inactive

## O=C(O)CCc1ccccc1
[1]
  Potency: inactive
[2]
  Potency: inactive
[3]
  Potency: inactive
[4]
  Potency: inactive
[5]
  Potency: inactive
[6]
  Potency: inactive
[7]
  Potency: inactive

## CC(=O)OCC1=C(C(=O)O)N2C(=O)[C@@H](NC(=O)Cc3cccs3)[C@H]2SC1
[1]
  Potency: inactive
[3]
  Potency: inactive
[10]
  Potency: inactive
[5]
  Potency: inactive
[9]
  Potency: inactive
[6]
  Potency: inactive
[7]
  Potency: inactive
[8]
  Potency: inactive

## CCCCCCCCCCCCc1ccccc1O
[1]
  Potency: 13.6 µM (active) and 34.7 µM (active)
[3]
  Potency: 24.2 µM (active) and 21.9 µM (active)
[10]
  Potency: 49 µM (active)
[5]
  Potency: 17.2 µM (active) and 30.9 µM (active)
[6]
  Potency: 43.1 µM (active) and 43.6 µM (active)
[8]
  Potency: 15.3 µM (active) and 19.5 µM (active)

## CN(C)c1ccc2nc3ccc(=[N+](C)C)cc-3sc2c1
[1]
  Potency: 9.39 µM (active) and 49 µM (active)
[3]
  Potency: 49 µM (active) and inactive
[10]
  Potency: 8.37 µM (active) and 21.9 µM (active) and 8.41 µM (active)
[5]
  Potency: inactive
[9]
  Potency: inactive
[6]
  Potency: 21 µM (active) and 49 µM (active)

## CCOc1ccc2c(c1)C(C)=CC(C)(C)N2
[1]
  Potency: inactive
[2]
  Potency: inactive
[3]
  Potency: inactive
[6]
  Potency: inactive

## C=CC(=O)OCCCCCCOC(=O)C=C
[1]
  Potency: 49.6 µM (active)
[3]
  Potency: inactive
[10]
  Potency: inactive
[5]
  Potency: inactive
[6]
  Potency: inactive

## CCCCCCCCCCCC[N+](C)(C)C
[1]
  Potency: 54.9 µM (active) and 49 µM (active)
[3]
  Potency: 54.9 µM (active) and 15.5 µM (active)
[10]
  Potency: inactive
[5]
  Potency: inactive
[9]
  Potency: inactive
[6]
  Potency: inactive

## CCN(CC)CCOc1ccc(/C(=C(\Cl)c2ccccc2)c2ccccc2)cc1
[1]
  Potency: 35.4 µM (active) and 29.8 µM (active)
[3]
  Potency: 39.7 µM (active)
[10]
  Potency: inactive
[5]
  Potency: 35.4 µM (active) and 26.6 µM (active)
[9]
  Potency: inactive
[7]
  Potency: inactive
[8]
  Potency: 31.6 µM (active)

## O=C(O)CP(=O)(O)O
[1]
  Potency: inactive
[2]
  Potency: inactive
[6]
  Potency: inactive
[8]
  Potency: inactive

## COc1cc(C(=S)N2CCOCC2)ccc1O
[1]
  Potency: inactive
[2]
  Potency: inactive
[4]
  Potency: inactive
[6]
  Potency: inactive

## c1ccc2c(c1)-c1cccc3c1c-2cc1ccccc13
[1]
  Potency: inactive
[3]
  Potency: inactive
[4]
  Potency: inactive
[5]
  Potency: inactive
[6]
  Potency: inactive

## Nc1cc(S(=O)(=O)O)cc2cc(S(=O)(=O)O)cc(O)c12
[1]
  Potency: inactive
[3]
  Potency: inactive
[10]
  Potency: inactive
[5]
  Potency: inactive
[9]
  Potency: inactive
[6]
  Potency: inactive
[7]
  Potency: 24.4 µM (active)
[8]
  Potency: inactive

## CCN(CC)C(=S)SSC(=S)N(CC)CC
[1]
  Potency: 110 nM (active) and 44.7 nM (active) and 150 nM (active)
[3]
  Potency: 123 nM (active) and 39.8 nM (active) and 150 nM (active)
[4]
  Potency: 0.0871 µM (active)
[6]
  Potency: 222 nM (active) and 188 nM (active)

## O=S(=O)(O)c1ccc2nc(-c3ccccc3)[nH]c2c1
[1]
  Potency: 8.29 µM (active)
[2]
  Potency: inactive
[4]
  Potency: inactive
[10]
  Potency: inactive
[5]
  Potency: inactive
[9]
  Potency: inactive
[6]
  Potency: 7.39 µM (active)

## Cc1ccc(S(=O)(=O)Oc2ccc(N=Nc3ccc(-c4ccc(N=Nc5c(O)ccc6cc(S(=O)(=O)O)cc(S(=O)(=O)O)c56)c(C)c4)cc3C)cc2)cc1
[1]
  Potency: inactive
[2]
  Potency: inactive
[4]
  Potency: inactive
[10]
  Potency: inactive
[9]
  Potency: inactive
[6]
  Potency: inactive
[8]
  Potency: inactive

## CCCCC(CC)COC(=O)CC(C(=O)OCC(CC)CCCC)S(=O)(=O)O (centres undefined)
[1]
  Potency: 37.4 µM (active) and 24.5 µM (active)
[3]
  Potency: 15.5 µM (active)
[4]
  Potency: inactive
[5]
  Potency: 52.9 µM (active) and 43.6 µM (active)
[6]
  Potency: 43.6 µM (active)
[7]
  Potency: inactive
[8]
  Potency: inactive

## COC(=O)[C@H]1[C@H]2C[C@@H]3c4[nH]c5cc(OC)ccc5c4CCN3C[C@H]2C[C@@H](OC(=O)c2cc(OC)c(OC)c(OC)c2)[C@@H]1OC
[1]
  Potency: 17.9 µM (active)
[3]
  Potency: 17.9 µM (active)
[4]
  Potency: inactive
[6]
  Potency: inactive

## O=C1CC2(CCCC2)CC(=O)N1CCCCN1CCN(c2ncccn2)CC1
[1]
  Potency: inactive
[3]
  Potency: inactive
[10]
  Potency: inactive
[9]
  Potency: inactive
[6]
  Potency: inactive
[7]
  Potency: inactive

## Cc1cccc([N+](=O)[O-])c1C(=O)O
[1]
  Potency: inactive
[2]
  Potency: inactive
[4]
  Potency: inactive
[10]
  Potency: inactive
[5]
  Potency: inactive
[9]
  Potency: inactive
[6]
  Potency: inactive
[7]
  Potency: inactive

## CC(=O)CC(C)=O
[1]
  Potency: inactive
[2]
  Potency: inactive
[3]
  Potency: inactive
[6]
  Potency: inactive

## Nc1cc(Cl)c(-c2cc(Cl)c(N)cc2Cl)cc1Cl
[1]
  Potency: 48.9 µM (active) and 43.6 µM (active)
[2]
  Potency: inactive
[3]
  Potency: 24.5 µM (active)
[6]
  Potency: 38.9 µM (active)
[8]
  Potency: 54.9 µM (active)

## CC1=CC(=O)c2ccccc2C1=O
[1]
  Potency: 19.5 µM (active) and 26.6 µM (active)
[3]
  Potency: 19.5 µM (active)
[4]
  Potency: 33.5 µM (active)
[5]
  Potency: 24.5 µM (active)

## Cc1c2oc3c(C)ccc(C(=O)N[C@@H]4C(=O)N[C@H](C(C)C)C(=O)N5CCC[C@H]5C(=O)N(C)CC(=O)N(C)[C@@H](C(C)C)C(=O)O[C@@H]4C)c3nc-2c(C(=O)N[C@@H]2C(=O)N[C@H](C(C)C)C(=O)N3CCC[C@H]3C(=O)N(C)CC(=O)N(C)[C@@H](C(C)C)C(=O)O[C@@H]2C)c(N)c1=O (I: T[dV]P[Sar][NMeV] / II: T[dV]P[Sar][NMeV]; ester I:1-I:C, II:1-II:C; linker I:N-II:N via Actinocin(9to1))
[1]
  Potency: 26.8 µM (active) and inactive
[2]
  Potency: inactive
[4]
  Potency: 1.7 nM (active) and 11.9 nM (active)
[6]
  Potency: inactive
[7]
  Potency: inactive

## c1ccc2cc3c(ccc4ccccc43)cc2c1
[1]
  Potency: inactive
[3]
  Potency: inactive
[10]
  Potency: inactive
[5]
  Potency: inactive
[9]
  Potency: inactive
[6]
  Potency: inactive
[7]
  Potency: inactive
[8]
  Potency: inactive

## O=Nc1ccc(Nc2ccccc2)cc1
[1]
  Potency: 43.9 µM (active) and 38.9 µM (active)
[3]
  Potency: 49 µM (active)
[4]
  Potency: 30.9 µM (active)
[6]
  Potency: 39.1 µM (active)
[7]
  Potency: inactive

## CCC(C)(Oc1ccc(C2(c3ccc(OC(C)(CC)C(=O)O)cc3)CCCCC2)cc1)C(=O)O (centres undefined)
[1]
  Potency: inactive
[3]
  Potency: inactive
[10]
  Potency: inactive
[5]
  Potency: inactive
[9]
  Potency: inactive
[6]
  Potency: inactive
